Assay outcomes deposited in PubChem BioAssay by several laboratories.
Rows were chosen to be rich in hits. Some 3.5% of all compounds tested hit in one or more screens of this group.
PG9 binder – binders of HIV-1 gp120 antibody PG9, primary screen, biochemical, TR-FRET; TR-FRET gp120-PG9 antibody binding; inhibition, % at 6.7 µM; 360,000 tested, 0.43% active; AID 624416, 2012; in the data active means inhibition above about 8.5%
MBD2 inh – inhibitors of MBD2 binding to methylated DNA, primary screen, biochemical, TR-FRET, DNA-binding domain, human; 370,000 tested, 0.31% active; AID 686964, 2013; Methyl-CpG-binding domain protein 2 (Homo sapiens), Q9UBB5; MBD2 binding to methylated oligonucleotide; inhibition, % at 4.4 µM; in the data active means inhibition above about 13%
DNMT1 block – human DNMT1 methyltransferase inhibitors, primary screen, biochemical, molecular beacon, fluorescence, HinP1I cleavage, uHTS | DNA (cytosine-5)-methyltransferase 1 (Homo sapiens), P26358 | inhibition (reported as % activation of signal), % at 10 µM | 360,000 tested, 0.83% active; in the data active means inhibition above about 50%
Target sequence (P26358 504-1616 limits assumed): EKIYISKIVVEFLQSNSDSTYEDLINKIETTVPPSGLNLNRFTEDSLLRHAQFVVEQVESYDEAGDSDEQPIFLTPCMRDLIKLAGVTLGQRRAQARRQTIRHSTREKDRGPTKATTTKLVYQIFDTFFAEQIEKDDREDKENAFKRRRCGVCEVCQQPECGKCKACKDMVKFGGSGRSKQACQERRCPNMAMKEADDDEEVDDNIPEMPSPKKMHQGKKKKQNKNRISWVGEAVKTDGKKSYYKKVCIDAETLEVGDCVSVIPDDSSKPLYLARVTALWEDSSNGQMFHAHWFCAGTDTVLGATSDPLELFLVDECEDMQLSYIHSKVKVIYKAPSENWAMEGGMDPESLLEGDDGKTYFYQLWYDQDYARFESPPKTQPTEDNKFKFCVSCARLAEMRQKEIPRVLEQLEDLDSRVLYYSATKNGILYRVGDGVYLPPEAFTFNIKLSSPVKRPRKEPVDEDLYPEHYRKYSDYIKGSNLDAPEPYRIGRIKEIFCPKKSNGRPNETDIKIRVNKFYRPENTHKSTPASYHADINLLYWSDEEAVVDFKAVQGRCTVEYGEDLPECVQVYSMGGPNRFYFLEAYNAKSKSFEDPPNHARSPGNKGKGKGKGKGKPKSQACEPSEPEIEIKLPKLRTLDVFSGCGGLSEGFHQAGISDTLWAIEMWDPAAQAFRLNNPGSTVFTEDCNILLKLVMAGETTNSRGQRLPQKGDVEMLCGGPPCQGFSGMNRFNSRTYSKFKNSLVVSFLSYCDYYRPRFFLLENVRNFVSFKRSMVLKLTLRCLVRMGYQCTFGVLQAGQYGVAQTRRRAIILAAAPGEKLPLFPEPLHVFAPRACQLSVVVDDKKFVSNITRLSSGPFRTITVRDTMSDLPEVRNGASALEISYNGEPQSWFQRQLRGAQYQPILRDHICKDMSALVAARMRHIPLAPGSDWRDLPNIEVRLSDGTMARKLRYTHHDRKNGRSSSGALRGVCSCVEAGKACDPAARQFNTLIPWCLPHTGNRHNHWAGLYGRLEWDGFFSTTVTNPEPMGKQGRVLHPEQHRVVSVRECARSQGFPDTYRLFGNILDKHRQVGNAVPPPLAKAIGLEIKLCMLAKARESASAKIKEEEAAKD
rCAG binder – binders of r(CAG) RNA repeats, primary screen, biochemical, fluorescence | r(CAG) RNA repeat, TO-PRO-1 dye displacement fluorescence | 370,000 tested, 1.3% active | inhibition, % at 3 µM;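 active means inhibition above the plate cutoff, the mean of all test compounds on that plate plus 3 SD, cut at about 35% in these data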;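 further: 0% = DMSO alone and 100% = 100 µM mitoxantrone as full dye displacement; higher means more dye released from RNA so lower well fluorescence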
LEDGF integ inh – blockers of LEDGF/p75-dependent integrase strand transfer – biochemical, TR-FRET, high throughput, primary screen; HIV-1 integrase (with human LEDGF/p75); TR-FRET IN-LEDGF/p75 DNA integration, Eu/Cy5; inhibition, % at 3.7 µM; 370,000 tested, 0.64% active; AID 743269, 2014;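 active means inhibition above the screen-wide mean plus 3 SD, cut at about 13% in these data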;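 further: signal is the Cy5 over europium emission ratio at 671 and 618 nm; 0% = plate median of compound wells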
UHRF1 binding – UHRF1 methylated DNA binding inhibitors, primary screen, counter-screen for MBD2 inhibitor project, biochemical, TR-FRET, human UHRF1, single concentration; E3 ubiquitin-protein ligase UHRF1 (Homo sapiens), Q96T88; UHRF1 binding to methylated oligo; inhibition, % at 4.4 µM; 370,000 tested, 0.75% active; in the data active means inhibition above about 21%;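 further: UHRF1 SRA domain binding a hemimethylated CpG hairpin DNA probe; 0% = median of test compound wells and 100% = reference inhibitor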
IN multimer up – HIV-1 IN multimer formation enhancers, counter-screen for LEDGF/p75 integration inhibitor project, biochemical, TR-FRET; shares compounds with LEDGF integ inh; TR-FRET HIV-1 integrase multimerization; activation, % at 7.7 µM; 2,000 tested, 17% active; in the data active means activation above about 8.9%
TRFRET interf – TR-FRET optical interference artefacts, confirmation, artefact control for LEDGF/p75-dependent integration inhibitor project, biochemical, HIV-1 IN multimerization; inhibition, % at 7.7 µM; shares compounds with LEDGF integ inh; TR-FRET optical interference counterscreen; 2,000 tested, under 10 active;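 active means inhibition above the mean over all tested compounds plus 3 SD, which no compound reached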;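 further: 0% = integrase with antibodies and DMSO and 100% = antibodies without integrase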
IN-LEDGF confirm – inhibitors of HIV-1 IN-LEDGF/p75 DNA integration, confirmation, biochemical, TR-FRET | shares compounds with LEDGF integ inh | TR-FRET LEDGF/p75-dependent HIV-1 integration | inhibition, % at 3.7 µM | 2,000 tested, 36% active; in the data active means inhibition above about 14%
The depositor's hits bear a star.

How did COc1ccc(S(=O)(=O)N2CCOCC2)cc1NC(=O)CSc1n[nH]c(=O)n1C1CC1 do in these assays?
PG9 binder: 0; MBD2 inh: -1; DNMT1 block: 0; rCAG binder: 4; LEDGF integ inh: 71*; UHRF1 binding: 1; IN multimer up: 1; TRFRET interf: -3; IN-LEDGF confirm: 2

How did COC(=O)c1cc(NC(=O)Nc2cccc(Cl)c2)ccc1Cl do in these assays?
PG9 binder: 1; MBD2 inh: 3; DNMT1 block: -8; rCAG binder: 25; LEDGF integ inh: -1; UHRF1 binding: -2

How did CC(=O)c1ccc2c(c1)C1C=CCC1C(c1ccncc1)N2 (configuration not stated) do in these assays?
PG9 binder: 0; MBD2 inh: -2; DNMT1 block: -35; rCAG binder: 21; LEDGF integ inh: 2; UHRF1 binding: -11

Results for N#CC1=C(N)Oc2cc(N)ccc2C1c1ccc(F)cc1 (configuration not stated) ?
PG9 binder: 0; MBD2 inh: -7; DNMT1 block: -17; rCAG binder: 18; LEDGF integ inh: 23*; UHRF1 binding: -4; IN multimer up: 1; TRFRET interf: -6; IN-LEDGF confirm: 1

How did C[C@H](CO)N1C[C@H](C)[C@@H](CN(C)C(=O)CC2CC2)Oc2cc(Br)ccc2S1(=O)=O do in these assays?
PG9 binder: -1; MBD2 inh: -8; DNMT1 block: 1; rCAG binder: 1; LEDGF integ inh: 4; UHRF1 binding: -1

What do the screens show for `Cc1ccc(C(=O)Nc2c(-c3ccc(Cl)cc3)[nH][nH]c2=O)cc1`?
PG9 binder: -1; MBD2 inh: 2; DNMT1 block: -15; rCAG binder: 10; LEDGF integ inh: 14*; UHRF1 binding: 4; IN multimer up: 4; TRFRET interf: -12; IN-LEDGF confirm: 1

How did CC1=NN(c2ccccc2)C(=O)/C1=C/c1cccs1 do in these assays?
PG9 binder: -3; MBD2 inh: 10; DNMT1 block: 6; rCAG binder: 4; LEDGF integ inh: 46*; UHRF1 binding: 18; IN multimer up: 3; TRFRET interf: -11; IN-LEDGF confirm: -1

Results for Cc1ccc(Nc2ccc(NCc3ccccc3)nn2)cc1C ?
PG9 binder: -5; MBD2 inh: 2; DNMT1 block: -3; rCAG binder: 8; LEDGF integ inh: 47*; UHRF1 binding: 7; IN multimer up: 2; TRFRET interf: -8; IN-LEDGF confirm: -4

What do the screens show for `Cc1ccc(NC(=O)COC(=O)CCC2CCCC2)cc1S(=O)(=O)N1CCOCC1`?
PG9 binder: -1; MBD2 inh: 1; DNMT1 block: -3; rCAG binder: 5; LEDGF integ inh: -4; UHRF1 binding: -2

How did Oc1cccc2ccc(/C=C/c3ccccc3Br)nc12 do in these assays?
PG9 binder: 1; MBD2 inh: -4; DNMT1 block: -4; rCAG binder: 16; LEDGF integ inh: 6; UHRF1 binding: 2

How did Clc1cccc(-c2ccc(C=Nc3ccc(N4CCOCC4)cc3)o2)c1Cl do in these assays?
PG9 binder: -2; MBD2 inh: -5; DNMT1 block: -2; rCAG binder: -2; LEDGF integ inh: 24*; UHRF1 binding: -1; IN multimer up: 4; TRFRET interf: -20; IN-LEDGF confirm: 12

How did COC(=O)[C@@]12C[C@@H](CC(=O)N3CCN(C(=O)c4ccco4)CC3)C(=O)N(Cc3cccc4ccccc34)C1=CCC(C)(C)C2 do in these assays?
PG9 binder: -1; MBD2 inh: -1; rCAG binder: 9; LEDGF integ inh: 21*; UHRF1 binding: -1; IN multimer up: 2; TRFRET interf: -9; IN-LEDGF confirm: -7

What do the screens show for `CCN(CC)S(=O)(=O)c1cccc(-c2n[nH]c(=S)n2C(C)COC)c1` (configuration not stated)?
PG9 binder: 0; MBD2 inh: 3; DNMT1 block: 0; rCAG binder: 1; LEDGF integ inh: -3; UHRF1 binding: 3

Results for CCCOc1ccc(/C=C/C(=O)N2CCOCC2)cc1 ?
PG9 binder: 0; MBD2 inh: 3; DNMT1 block: -2; rCAG binder: -7; LEDGF integ inh: -1; UHRF1 binding: -3

How did COc1ccc(-c2cc(C(=O)Nc3cccc(O)c3)no2)cc1 do in these assays?
PG9 binder: 0; MBD2 inh: -4; DNMT1 block: -1; rCAG binder: 4; LEDGF integ inh: 38*; UHRF1 binding: 1; IN multimer up: 1; TRFRET interf: -4; IN-LEDGF confirm: -7

Results for Cc1cc(-c2cc(C)c(N)cc2C)c(C)cc1N ?
PG9 binder: 1; MBD2 inh: 1; DNMT1 block: -2; rCAG binder: 2; LEDGF integ inh: 14*; UHRF1 binding: 1; IN multimer up: 2; TRFRET interf: -10; IN-LEDGF confirm: 1

How did COc1ccc(C(O)c2nc(-c3cnn(C)c3)cs2)cc1 (configuration not stated) do in these assays?
PG9 binder: -2; MBD2 inh: -6; DNMT1 block: 3; rCAG binder: 1; LEDGF integ inh: 0; UHRF1 binding: 1

Results for C[C@@H]1C[C@H]2[C@@H](Cc3ccccc3)C(=O)N3[C@H](c4ccccc4)[C@H](C)C[C@H]3[C@@H](Cc3ccccc3)C(=O)N2[C@@H]1c1ccccc1 ?
MBD2 inh: 5; rCAG binder: 6; LEDGF integ inh: -1; UHRF1 binding: -2

Results for O=C(COC(=O)Cc1ccc(S(=O)(=O)N2CCOCC2)s1)Nc1ccc(OC(F)F)cc1 ?
PG9 binder: -1; MBD2 inh: -4; DNMT1 block: -7; rCAG binder: 11; LEDGF integ inh: 2; UHRF1 binding: 0

What do the screens show for `O=C(NCc1ccncc1)C1CCN(S(=O)(=O)c2cc(Cl)ccc2Cl)CC1`?
PG9 binder: 0; MBD2 inh: -1; DNMT1 block: 0; rCAG binder: 1; LEDGF integ inh: 20*; UHRF1 binding: 1; IN multimer up: 0; TRFRET interf: -1; IN-LEDGF confirm: -8
